According to the supplement of paper PMC6555819:

tested on: FXR:RXRa (NR concentration 270 nM, RXRa partner concentration 90 nM); experiment: PBM binding z-score (relative to random genomic background probes); higher = stronger binding; sequences stand for … in GC…GCGATTGACAGCGTAGAATGAAGG
How it was run: (§1)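 Ligand-free nuclear receptor dimers were bound for 1 h to custom Agilent 4×180K protein-binding microarrays. Detection used antibodies against each partner (one per run). Binding z-scores rest on regression-normalized fluorescence, with random background probes as the reference.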

Row | Sequence | PBM binding z-score
1 | CCTAGTTGGTCAGCAGGTCACACACCGGATATGA | 1.89
2 | TGAAGGAGGTTAAAGATCAGGGAACGTGGCGTCG | 2.43
3 | GCTAGCAGGCCAATTGGGTCACTCAATGACGGGC | -0.057
4 | TCAGACTGGTGAAGGTAACTCAGGTACGCAGTCG | -0.62
5 | CAGCCTAGGTCACGGCCAGTATAGGAGGAACGTT | 4.98
6 | CTCGAAAGGTCGTGCTCAGGTGAGTAAACCAAAC | 5.29
7 | GCTTGAAGATCAAGGTTAAGAAAGACTAAGCTAA | 0.0422
8 | CCTAGCAGGCCGGGGTCACTCAAGCATTTCGCTT | 4.66
9 | CAGCCTAGGTCAGGGCCACTATAGGAGGAACGTT | 1.85
10 | CCGACTGGAGCAAAGGTTACCATACTCAGTACGA | 0.849
11 | TGAATGAGGTTATAAGATCTGGGAACGTTGCAAA | 1.32
12 | GATACAGGGTCAGCTAGAGGCCAGGGTATGGAAA | 4.42
13 | ACACACAGGTGATGAAGGTAACTCAGGCTATCAT | -0.0193
14 | AGCTCTAGGTAAAGATAGTTCAGTGAATGCAAAT | -0.108
15 | CCTACTGGGCCAAAAAGGTCAATGATGCCGATAA | 2.77
16 | GCTCGGACGACAAGGTCAGAGCTTTGTCCGTAGA | 1.39
17 | GGAACGAGGGCAAAGTTGATAGCTTCTGTCGACG | 1.24
18 | ATATGTGGGTTACATCCGGGTCATTCAGGCTATG | 2.27
19 | CGAACTAGGTCATTGACAGGACTGTGAATAGTAA | 4.46
20 | TGAATGAGGTTATAAGATTAGGGAACGTTGCAAA | 1.34

Row | Sequence | PBM binding z-score
21 | GCTAGTTGCTCAGTAAAAGGTCACACACCGGTCG | 3.27
22 | TTACCAAGGTGAGCTGAGGTCGTTAATCCAACTC | 1.47
23 | ACAGACAGGTGAGTGAAGGTAACTCATCTGGACG | 0.0966
24 | GCGACTGGGGCATCAGCAGGTTATCATAACTTAA | -0.342
25 | ACTATTAGTTGACTTAGGGTAACCGATACGACGC | 0.985
26 | TCTCGGAGGACAGGAAGGTCAGAGCTTTCCAGAG | 0.736
27 | CTGCCTAGGTCAGGGCCAGTATAGGAGGAACGTT | 1.28
28 | TGAATGAGGTTATAAAATCAGGGAACGTTGCAAA | 0.804
29 | ACAGACAGGTGATGAAGGTGACTCAGGCTATCAT | 0.202
30 | CGACCAAGGTCATAGGAGGTCAGTGAAGACAGAT | 7.7
31 | GTTACAGGGTCAGCTAGAGGCCAGAGTATGGAAA | 4.39
32 | CCTTACGGGTCACTGACAGGTTATACCATTTGGA | 4.86
33 | ATCTCTAGGTAAAGTTCAGTGAGAGATCGATAGA | 1.25
34 | ATCTCTAGGTAACAAATTCAGTGAAAGAGAGGAC | 0.723
35 | CGTCCAAGGTCAAGGTCAGTGTAAGAGACTCGAA | 7.52
36 | CGTACAAGGTCAGAGAGGTCAGTGAATGCCGAGT | 6.42
37 | ACTTACGGGTAAACGAGGTTATAGCACGCGTATA | 0.677
38 | GCTGCTAGGTCAGGTGGGTCAGCTAACGGGTACG | 1.62
39 | CCTACTGTGCCACGAAAGGTCATTGATTCAGTGA | 3.98
40 | CCTGCTAGGTCAATGGTCAGCAAAAGCAGCTCGC | 2.97

tested on: LXRa:RXRa (NR concentration 270 nM, RXRa partner concentration 90 nM); experiment: as above
How it was run: as §1

Row | Sequence | PBM binding z-score
41 | CCTAGTTGGTCAGCAGGTCACACACCGGATATGA | 1.8
42 | TGAAGGAGGTTAAAGATCAGGGAACGTGGCGTCG | 2.05
43 | GCTAGCAGGCCAATTGGGTCACTCAATGACGGGC | -0.159
44 | TCAGACTGGTGAAGGTAACTCAGGTACGCAGTCG | 0.98
45 | CAGCCTAGGTCACGGCCAGTATAGGAGGAACGTT | 3.61
46 | CTCGAAAGGTCGTGCTCAGGTGAGTAAACCAAAC | 3.87
47 | GCTTGAAGATCAAGGTTAAGAAAGACTAAGCTAA | 0.502
48 | CCTAGCAGGCCGGGGTCACTCAAGCATTTCGCTT | 3.63
49 | CAGCCTAGGTCAGGGCCACTATAGGAGGAACGTT | 1.24
50 | CCGACTGGAGCAAAGGTTACCATACTCAGTACGA | 1.39
51 | TGAATGAGGTTATAAGATCTGGGAACGTTGCAAA | 1.03
52 | GATACAGGGTCAGCTAGAGGCCAGGGTATGGAAA | 2.81
53 | ACACACAGGTGATGAAGGTAACTCAGGCTATCAT | 0.147
54 | AGCTCTAGGTAAAGATAGTTCAGTGAATGCAAAT | 3.76
55 | CCTACTGGGCCAAAAAGGTCAATGATGCCGATAA | 3.48
56 | GCTCGGACGACAAGGTCAGAGCTTTGTCCGTAGA | 1.19
57 | GGAACGAGGGCAAAGTTGATAGCTTCTGTCGACG | 0.709
58 | ATATGTGGGTTACATCCGGGTCATTCAGGCTATG | 4.1
59 | CGAACTAGGTCATTGACAGGACTGTGAATAGTAA | 2.5
60 | TGAATGAGGTTATAAGATTAGGGAACGTTGCAAA | 1.39

Row | Sequence | PBM binding z-score
61 | GCTAGTTGCTCAGTAAAAGGTCACACACCGGTCG | 4.03
62 | TTACCAAGGTGAGCTGAGGTCGTTAATCCAACTC | 0.747
63 | ACAGACAGGTGAGTGAAGGTAACTCATCTGGACG | -0.0411
64 | GCGACTGGGGCATCAGCAGGTTATCATAACTTAA | -0.258
65 | ACTATTAGTTGACTTAGGGTAACCGATACGACGC | 1.09
66 | TCTCGGAGGACAGGAAGGTCAGAGCTTTCCAGAG | 1.07
67 | CTGCCTAGGTCAGGGCCAGTATAGGAGGAACGTT | 1.01
68 | TGAATGAGGTTATAAAATCAGGGAACGTTGCAAA | 0.908
69 | ACAGACAGGTGATGAAGGTGACTCAGGCTATCAT | 0.0616
70 | CGACCAAGGTCATAGGAGGTCAGTGAAGACAGAT | 7.58
71 | GTTACAGGGTCAGCTAGAGGCCAGAGTATGGAAA | 3.18
72 | CCTTACGGGTCACTGACAGGTTATACCATTTGGA | 4.42
73 | ATCTCTAGGTAAAGTTCAGTGAGAGATCGATAGA | 1.82
74 | ATCTCTAGGTAACAAATTCAGTGAAAGAGAGGAC | 0.714
75 | CGTCCAAGGTCAAGGTCAGTGTAAGAGACTCGAA | 5.66
76 | CGTACAAGGTCAGAGAGGTCAGTGAATGCCGAGT | 5.64
77 | ACTTACGGGTAAACGAGGTTATAGCACGCGTATA | 2.57
78 | GCTGCTAGGTCAGGTGGGTCAGCTAACGGGTACG | 1.2
79 | CCTACTGTGCCACGAAAGGTCATTGATTCAGTGA | 5.43
80 | CCTGCTAGGTCAATGGTCAGCAAAAGCAGCTCGC | 2.15
